Read-out in assay [1]: Matrix Metallopeptidase 9 (MMP9), MMP9 (gene 4318)
The experiment in a line: BSK_BE3C_MMP9: BioMAP Diversity Plus: BE3C Assay for Matrix Metallopeptidase 9 (MMP9) Biomarker Activity (AID 2284283). To be noted: primary human bronchial epithelial cells. The method in brief:
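Human primary bronchial epithelial cells exposed 24 h to compound. MMP9 quantified by ELISA. SRB total-protein staining of parallel cultures assesses cytotoxicity. Positive-direction fit relative to DMSO.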

Read-out in assay [2]: Plasminogen activator inhibitor-1 (PAI1), SERPINE1 (gene 5054)
The experiment in a line: BSK_CASM3C_PAI1: BioMAP Diversity Plus: CASM3C Assay for Plasminogen activator inhibitor-1 (PAI1) Biomarker Activity (AID 2284284).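 Further: PAI-1 protein level measured by ELISA 24 h after dosing.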 The settings on record: primary human coronary artery smooth muscle cells.

Read-out in assay [3]: Monocyte Chemoattractant Protein-1 (MCP1), CCL2 (gene 6347)
The experiment in a line: BSK_hDFCGF_MCP1: BioMAP Diversity Plus: hDFCGF Assay for Monocyte Chemoattractant Protein-1 (MCP1) Biomarker Activity (AID 2284285). To be noted: primary human foreskin fibroblasts. The method in brief:
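Human foreskin fibroblasts (hDFCGF system) were exposed to compound and secreted MCP-1 was measured by ELISA after 24 hours. Activity was fitted relative to DMSO. Cytotoxicity was checked by SRB total-protein staining in parallel cultures.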

Read-out in assay [4]: Vascular cell adhesion molecule 1 (VCAM1), VCAM1 (gene 7412)
The experiment in a line: BSK_IMphg_VCAM1: BioMAP Diversity Plus: IMphg Assay for Vascular cell adhesion molecule 1 (VCAM1) Biomarker Activity (AID 2284286). The settings on record: primary human endothelial cells with macrophages. The method in brief:
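Human venular endothelial cells co-cultured with macrophages; VCAM-1 quantified by ELISA 24 h after dosing, fitted in the positive direction against DMSO. Cytotoxicity was checked in parallel cultures by SRB total-protein staining (0.1% SRB after 10% TCA fixation, 560 nm).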

Read-out in assay [5]: CD40, CD40 (gene 958)
The experiment in a line: BSK_IMphg_CD40: BioMAP Diversity Plus: IMphg Assay for CD40 Biomarker Activity (AID 2284288). The settings on record: primary human endothelial cells with macrophages. The method in brief:
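Venular endothelial cells co-cultured with macrophages (human primary), CD40 measured by ELISA 24 h after dosing. Positive-direction fit vs DMSO baseline; cytotoxicity tracked by SRB total-protein staining in parallel cultures.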

Read-out in assay [6]: TIMP metallopeptidase inhibitor 2 (TIMP2), TIMP2 (gene 7077)
The assay is described as follows: BSK_hDFCGF_TIMP2: BioMAP Diversity Plus: hDFCGF Assay for TIMP metallopeptidase inhibitor 2 (TIMP2) Biomarker Activity (AID 2284289). To be noted: primary human foreskin fibroblasts. A digest of the protocol: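 Primary human foreskin fibroblasts in the hDFCGF system, dosed for 24 h; TIMP-2 level measured by ELISA, fitted in the positive direction against DMSO; cytotoxicity checked in parallel by sulforhodamine B total protein staining.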

Read-out in assay [7]: Interleukin-1 alpha (IL1a), IL1A (gene 3552)
The experiment in a line: BSK_IMphg_IL1a: BioMAP Diversity Plus: IMphg Assay for Interleukin-1 alpha (IL1a) Biomarker Activity (AID 2284290). To be noted: primary human endothelial cells with macrophages. The method in brief: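 Human venular endothelial cells co-cultured with macrophages, IMphg system. IL-1α is measured by ELISA 24 h after dosing and fitted in the positive direction against DMSO. Cytotoxicity is assessed by SRB staining of parallel cultures.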

Read-out in assay [8]: E-selectin (Homo sapiens) (UniProt P16581)
The assay is described as follows: BSK_IMphg_ESelectin: BioMAP Diversity Plus: IMphg Assay for Eselectin Biomarker Activity (AID 2284291). The settings on record: primary human endothelial cells with macrophages. The method in brief: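 Human venular endothelial cell–macrophage co-culture, E-selectin measured by ELISA 24 h after chemical dosing. Signal fitted in the positive direction against DMSO as negative control and baseline.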

Assay [9] can be described thus: BSK_IMphg_SRB: Viability Assessment in the BioMAP Diversity Plus: IMphg Assay (AID 2284292).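 Further: measured one day after compound addition.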 The settings on record: primary human endothelial cells with macrophages. A digest of the protocol: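 Human venular endothelial cells with macrophages, 24 h after chemical dosing; total protein by 0.1% SRB staining after 10% TCA fixation, read at 560 nm. Positive-direction fitting versus DMSO baseline.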

Read-out in assay [10]: Macrophage colony-stimulating factor (MCSF), CSF1 (gene 1435)
The assay is described as follows: BSK_IMphg_MCSF: BioMAP Diversity Plus: IMphg Assay for Macrophage colony-stimulating factor (MCSF) Biomarker Activity (AID 2284293). The settings on record: primary human endothelial cells with macrophages. The method in brief: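 Co-culture of human venular endothelial cells and macrophages, 24 hours of chemical exposure. M-CSF quantified by ELISA, with parallel SRB total-protein staining for cytotoxicity; activity fitted relative to DMSO.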

Read-out in assay [11]: Interleukin-10 (IL10), IL10 (gene 3586)
The assay is described as follows: BSK_IMphg_IL10: BioMAP Diversity Plus: IMphg Assay for Interleukin-10 (IL10) Biomarker Activity (AID 2284294). The settings on record: primary human endothelial cells with macrophages. The method in brief:
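Human venular endothelial cells cocultured with macrophages, dosed 24 h; IL-10 measured by ELISA, activity relative to DMSO. Cytotoxicity assessed in parallel cultures by sulforhodamine B total-protein staining.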

Assay [12] can be described thus: BSK_IMphg_SRB.Mphg: Macrophage Viability Assessment in the BioMAP Diversity Plus: IMphg Assay (AID 2284295). To be noted: primary human endothelial cells with macrophages. A digest of the protocol: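 Venular endothelial cells co-cultured with macrophages, read 24 h after dosing. Total protein measured by 0.1% SRB staining after 10% TCA fixation, absorbance at 560 nm. Fitted in positive direction against DMSO baseline.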

Read-out in assay [13]: Thrombomodulin, THBD (gene 7056)
The experiment in a line: BSK_LPS_Thrombomodulin: BioMAP Diversity Plus: LPS Assay for Thrombomodulin Biomarker Activity (AID 2284296). The settings on record: primary human HUVEC with PBMC. The method in brief: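 Human umbilical vein endothelial cells co-cultured with PBMC and stimulated with LPS; cell-surface thrombomodulin measured by ELISA 24 hours after compound. Gain or loss versus DMSO; cytotoxicity checked by SRB staining in parallel cultures.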

Values joined by “and” are separate entries in the source; they are usually repeats but may differ in a detail not shown here. Equal values may be shown once. The source holds several records for some structures; these can differ, active in one and inactive in another. Active and inactive are the calls of the source. How the source made its calls: active means hit-call score of the fitted dose curve at least 0.9, where 1 is the maximum; inactive means score below 0.9.

E-selectin (Homo sapiens), sequence (P16581 whole entry, looked up): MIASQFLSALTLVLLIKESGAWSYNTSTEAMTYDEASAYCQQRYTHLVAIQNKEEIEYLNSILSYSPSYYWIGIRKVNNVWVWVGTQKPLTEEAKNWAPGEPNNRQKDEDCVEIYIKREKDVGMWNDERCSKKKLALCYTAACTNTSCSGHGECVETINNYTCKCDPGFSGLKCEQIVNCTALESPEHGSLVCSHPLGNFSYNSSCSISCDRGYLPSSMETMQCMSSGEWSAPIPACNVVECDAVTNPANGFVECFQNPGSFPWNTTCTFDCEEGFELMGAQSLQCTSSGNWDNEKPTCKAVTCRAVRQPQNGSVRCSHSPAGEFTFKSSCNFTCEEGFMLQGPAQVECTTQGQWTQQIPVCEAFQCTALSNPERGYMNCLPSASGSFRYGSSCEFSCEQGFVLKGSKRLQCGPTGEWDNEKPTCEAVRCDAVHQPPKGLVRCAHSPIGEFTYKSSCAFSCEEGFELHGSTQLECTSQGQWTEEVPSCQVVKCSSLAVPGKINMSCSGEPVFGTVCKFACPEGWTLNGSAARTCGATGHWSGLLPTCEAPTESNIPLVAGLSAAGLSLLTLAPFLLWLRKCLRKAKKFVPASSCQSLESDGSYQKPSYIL

Consider `OCC(F)(F)C(F)(F)C(F)(F)C(F)(F)C(F)(F)C(F)F`, for which the result in assay [1], in assay [2], in [3], in [4], in assay [5] and in assay [6] was inactive. Also, the result in assay [7], in assay [8], in assay [9], in assay [10], in assay [11] and in [12] was inactive. Also, in assay [13], the outcome was inactive. In addition, the AC50 was 1790 nM (active) in assay [5], 23400 nM (active) in [7] and 596 nM (active) in assay [12].

As to `O=C(O)C(F)(F)C(F)(F)C(F)(F)F`, the result in assay [1], in assay [2], in [3], in [4], in [5] and in assay [6] was inactive. For the same compound, the outcome in [7], in assay [8], in assay [9], in assay [10], in assay [12] and in assay [13] was inactive. Further, in [5], the AC50 was 319 nM (active).

Turning to `O=C(O)C=C(C(F)(F)F)C(F)(F)F`, the AC50 is 10800 nM (active) in assay [1]; 2310 nM (active) in [3]; 20.2 µM (active) and 18 µM (active) in [8]; 1970 nM (active) in assay [13]. The outcome in assay [1], in assay [2], in assay [3], in assay [5], in assay [6] and in assay [7] was inactive. In addition, the result in assay [9], in [10], in assay [12] and in assay [13] was inactive.

On to `C=CC(F)(F)C(F)(F)C(F)(F)C(F)(F)C(F)(F)C(F)(F)C(F)(F)C(F)(F)F`, for which the outcome in [1], in assay [2], in [3], in assay [5], in assay [6] and in assay [7] was inactive. Further, the result in assay [8], in assay [9], in [10], in [11], in assay [12] and in assay [13] was inactive.

`FC1CC(F)(F)C(F)(F)C1(F)F` (stereo not given): the result in assay [1], in assay [2], in assay [3], in [5], in [6] and in assay [7] was inactive. The outcome in [8], in [9], in [10], in assay [12] and in assay [13] was inactive.

For the compound `FC(F)(F)C(F)(F)C(F)(F)C(F)(F)C(F)(F)C(F)(F)CC1CO1` (stereo not given), the result in assay [1], in [2], in [3], in [5], in assay [6] and in [7] was inactive. Besides, the result in assay [8], in assay [9], in [10], in [11], in assay [12] and in assay [13] was inactive.

With `C=C(C)C(=O)OCC(F)(F)C(F)(F)C(F)(F)C(F)(F)C(F)(F)C(F)(F)C(F)(F)F`, the outcome in [1], in [2], in assay [3], in assay [5], in assay [6] and in assay [7] was inactive. The outcome in [8], in assay [9], in [10], in assay [12] and in [13] was inactive. Further, the AC50 in assay [12] is 24.8 nM (active).

In general, AC50 refers to the concentration at which the activity in the assay is half-maximal.

(Values after PubChem BioAssay (EPA / NIEHS).)
